Test [1] can be described thus: NCI Yeast Anticancer Drug Screen. Data for the rad50 strain (AID 155).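 Also: 0% = growth of vehicle-only cultures of the same strain.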 Particulars: S. cerevisiae rad50 strain growth inhibition; at 50.0 µM; active compounds read high. The gist of the method:
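Readout: growth inhibition relative to vehicle-treated cultures. Compound exposure was carried out in a genetically defined yeast strain deficient in DNA damage repair.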

Test [2] is described as follows: NCI Yeast Anticancer Drug Screen. Data for the mec2-1 strain (AID 157). Particulars: S. cerevisiae mec2-1 strain, at 50.0 µM, active compounds read high. The method, boiled down:
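Growth inhibition is read against vehicle-treated controls after compound exposure of the mec2-1 yeast strain, which is defective in DNA damage repair or cell cycle control.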

Test [3] in a line: NCI Yeast Anticancer Drug Screen. Data for the sgs1 mgt1 strain (AID 161).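 Also: 0% = growth of cultures given vehicle only.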 The note with it: S. cerevisiae sgs1 mgt1 strain, at 50.0 µM, active compounds read high. The method, boiled down:
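Percent growth inhibition was derived by comparing compound-exposed mutant yeast with vehicle-exposed cultures. The strain carries alterations in DNA damage repair.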

Test [4] in a line: NCI Yeast Anticancer Drug Screen. Data for the cln2 rad14 strain (AID 165).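 Also: 0% = growth equal to vehicle treated cultures.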 The note with it: S. cerevisiae cln2 rad14 strain, at 50.0 µM, active compounds read high. The gist of the method:
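Growth inhibition, relative to vehicle-treated controls, is the read-out. The test organism is a yeast strain with defined genetic alterations, cln2 rad14.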

Test [5] in a line: NCI Yeast Anticancer Drug Screen. Data for the bub3 strain (AID 167). The note with it: S. cerevisiae bub3 mutant strain, at 50.0 µM, active compounds read high. The method, boiled down: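 Readout: yeast growth inhibition, expressed relative to vehicle-only wells. The test organism is a mutant strain from a panel with lesions in DNA repair or checkpoint genes.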
Test [6] in a line: NCI Yeast Anticancer Drug Screen. Data for the mlh1 rad18 strain (AID 175). Particulars: S. cerevisiae mlh1 rad18 strain growth inhibition; at 50.0 µM; active compounds read high. The gist of the method: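 Cells of a genetically altered yeast strain, deficient in DNA damage repair, were treated with compound. Their growth was then compared with that of vehicle-treated cultures to give inhibition.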

The panel holds about 79,000 compounds, 15% with a hit somewhere; the sample as a whole holds those more often. A number with no mark means an inactive call. The source made the active and inactive calls. Rule as the data show it: active = growth inhibition above about 70%; inactive = the rest.

Take `CCSC(SCC)[C@H](NC(C)=O)[C@@H](O)[C@H](O)[C@H](O)CO`: the growth inhibition in test [1] was -6.8%; in test [2], -12.2%; in test [3] it was -8.85%; in test [4] it was 0.1%; in test [5], 2.85%; in test [6], -12.3%.
For `CC(=O)NNc1nc(C)c(C(=O)NNC(=O)C(=O)Nc2ccc(C)c(C)c2)s1`, the growth inhibition was 8.7% in test [1]; -1.2% in test [2]; -6.05% in test [3]; 4.8% in test [4]; 20.9% in test [5]; -1.45% in test [6].
`C=C1c2nc3ccccc3n2C=C(c2ccc(Cl)cc2)N1c1ccccc1`: the growth inhibition is -4.65% in test [1]; 23.4% in test [2]; -10.7% in test [3]; 9.7% in test [4]; -1.6% in test [5]; 33.5% in test [6].
Take `CC1=NN(c2nc(N)nc(CN3CCOCC3)n2)C(C)(C)C1`: the growth inhibition in test [1] is 30.1%; in test [2] it was 3.5%; in test [3] it was 17.4%; in test [4] it was 20.6%; in test [5], 5.75%; in test [6], -2.05%.
In the case of `O=C(O)c1ccnc2c(S(=O)(=O)O)cccc12`, the growth inhibition in test [1] is 14.7%; in test [2] it was -2.05%; in test [3], -0.95%; in test [4] it was -35.5%; in test [5], 3.25%; in test [6], 12.4%.
For `CC(=O)Nc1ccc(/C=N/NC(=O)COCC(=O)N/N=C/c2ccc(NC(C)=O)cc2)cc1`, the growth inhibition is 7.8% in test [1]; 11.1% in test [2]; 0.15% in test [3]; 86.3% (active) in test [4]; -3.2% in test [5]; -9.65% in test [6].
As for `Cc1nc(=O)n2c(c1C(=O)Nc1ccc(Cl)cc1)NCC2`, the growth inhibition in test [1] was 3.75%; in test [2], -3.35%; in test [3], 0.1%; in test [4] it was -37.9%; in test [5] it was 2.35%; in test [6], 14.8%.
For the compound `OCC1CC(O)CN2CCc3c([nH]c4ccccc34)C2C1` (stereo not given), the growth inhibition in test [1] was 4.6%; in test [2] it was 3.25%; in test [3], 11.3%; in test [4], -5.2%; in test [5], 0.1%; in test [6], 2.8%.
In the case of `Cc1nnc2c3nccnc3c(Cl)nn12`, the growth inhibition in test [1] was 20.8%; in test [2], 25%; in test [3], 56.3%; in test [4] it was 20.3%; in test [5], 9%; in test [6], 24.1%.
`CCCCCCC1=CC(=O)CC(=O)C1`: the growth inhibition in test [1] was 25.9%; in test [2], 7.1%; in test [3], 16.6%; in test [4], 13.6%; in test [5] it was 18%; in test [6], 4.25%.
Take `O=C(N/C(=C/c1ccc(Cl)cc1)c1nc2ccccc2c(=O)n1Nc1ccc([N+](=O)[O-])cc1[N+](=O)[O-])c1ccccc1`: the growth inhibition in test [1] is -19%; in test [2] it was -5%; in test [3], -19.7%; in test [4], 0.3%; in test [5] it was -21.6%; in test [6], -17.5%.
In the case of `CCN(CC)CCOc1ccc(N2Cc3cc(OC)c(OC)cc3C2=O)cc1`, the growth inhibition was -11.9% in test [1]; -7.45% in test [2]; -4.2% in test [3]; 13.5% in test [4]; 8.6% in test [5]; -13.8% in test [6].
`Nc1cc(N)cc([N+](=O)[O-])c1`: the growth inhibition is -9.75% in test [1]; -16.4% in test [2]; -8% in test [3]; -13.7% in test [4]; 8.8% in test [5]; 15.2% in test [6].
Turning to `OC(Cc1cccnc1)(c1ccccc1)c1cccc2ccccc12` (stereo not given), the growth inhibition in test [1] is 12.3%; in test [2] it was 13.8%; in test [3], -2.3%; in test [4] it was 7.45%; in test [5], 10.5%; in test [6], 13.9%.
With `CS(C)=O.CS(C)=O.[Cl][Ru+2][Cl].[NH-]c1ccccc1[NH-]`, the growth inhibition was 38.6% in test [1]; 7.6% in test [2]; 34.4% in test [3]; 23.8% in test [4]; -1.9% in test [5]; 27.8% in test [6].
As for `NCCCCN(CCCN)Cc1ccccc1`, the growth inhibition in test [1] is -4.8%; in test [2], -1.25%; in test [3], -17.1%; in test [4], 11.6%; in test [5], -4%; in test [6], -58.9%.
With `C=CC(C)(C)c1c(OC(C)=O)cc2oc3c(OC(C)=O)c(OC(C)=O)cc(CC=C(C)C)c3c(=O)c2c1O`, the growth inhibition in test [1] was 34%; in test [2], 12.3%; in test [3] it was 11.2%; in test [4], 7.35%; in test [5], -5.85%; in test [6], -0.55%.
For `O=C1CCCCC1C(Nc1ccccc1)c1ccccc1` (stereo not given), the growth inhibition is 2.95% in test [1]; -6% in test [2]; -10.7% in test [3]; 15.8% in test [4]; -2.6% in test [5]; 17.1% in test [6].
With `Cc1ccc2c(=O)cc(-c3cccc(F)c3)[nH]c2n1`, the growth inhibition in test [1] is -4.9%; in test [2], -0.9%; in test [3], -11%; in test [4], 23.9%; in test [5] it was -6.25%; in test [6] it was -16.4%.
Regarding `OCCCCN(CCO)CCCCO`, the growth inhibition was -2.75% in test [1]; -7.25% in test [2]; -1.5% in test [3]; -12.4% in test [4]; 13.9% in test [5]; -3.5% in test [6].

Values taken from PubChem BioAssay (NCI).
